SMILES strings stand for the structures. Records with an inconclusive call do not appear. The source made the active and inactive calls. Calls follow the shape of the dose curve; as a rule, active = well fitted curve in the direction sought with a large enough effect; inconclusive = small, poorly fitted or top-dose-only effect, or another doubt; inactive = no such curve, though single readings can be large; an effect the other way counts as inactive or inconclusive.
Potency is read from the fitted curve at half-maximal effect.

The first test can be described thus: qHTS of pediatric cancer cell lines to identify multiple opportunities for drug repurposing: Confirmatory screen for A673 cells (AID 1347110). Also: nearly all actives have a fitted effect of over 65% in size. As to conditions: A673 Ewing sarcoma cell viability; series mostly up to 45.9 µM. The gist of the method: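 Forty-eight-hour viability assay. Follow-up compounds ran at 11-point dilutions; positive control bortezomib at 2.3 uM final, neutral control DMSO.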
As for `Nc1[nH]nc2nnc(-c3c(-c4ccccc4)nn4ccccc34)cc12`, the Potency is 13.1 µM (active).
On the same count and under the same terms, the value for `CC(C)CN(C[C@@H](O)[C@H](Cc1ccccc1)NC(=O)O[C@H]1CO[C@H]2OCC[C@H]21)S(=O)(=O)c1ccc(N)cc1` was “inactive”; that for `O=C(c1ccc(F)c(F)c1Nc1ccc(I)cc1F)N1CC(O)([C@H]2CCCCN2)C1` was 26.1 µM (active).
As for `COc1cc2c(cc1OC)[C@@H]1Cc3ccc(OC)c(OC)c3CN1CC2`, the Potency result is “inactive”.
In the case of `CN(C)CCN(C)C(=O)c1ccc(NC(=O)Nc2ccc(-c3nc(N4CCOCC4)c4ccn(CC(F)(F)F)c4n3)cc2)cc1`, the Potency was 0.293 µM (active).
Still for that read-out and setting: with `CNC(=O)[C@H](CC1=CN=C2C=CCC=C12)NC(=O)[C@@H](CC(=O)NO)CC(C)C` the figure was 14.7 µM (active); with `CC1(COc2ccc3c(c2)ncn3-c2ccc3cccc(N4CCC(N)CC4)c3n2)COC1`, 7.37 µM (active).

Another test can be described thus: qHTS of pediatric cancer cell lines to identify multiple opportunities for drug repurposing: Confirmatory screen for SK-N-MC cells (AID 1347111).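 Also: cells exposed to compound for 48 h before the readout; nearly all actives have a fitted effect of over 70% in size.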 As to conditions: SK-N-MC cell viability; series mostly up to 45.9 µM. The gist of the method:
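SK-N-MC cells at 500-1,000 cells/well in growth media were pre-incubated 5 h, then exposed to compounds at 11-point dilutions for 48 h at 37 degrees C, 5% CO2. Viability was read as CellTiter-Glo luminescence.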
(In general: qHTS replaces the single test concentration by a dilution series.)
Turning to `CN1N=C(N)c2cn([C@@H]3O[C@H](COP(=O)(O)O)[C@@H](O)[C@@H]3O)c3ncnc1c23`, the Potency was 3.69 µM (active).
Regarding `FC(F)(F)c1ccc(C=Cc2nc(COc3ccc(CCCCn4ccnn4)cc3)co2)cc1`, the Potency is 1.17 µM (active).
As to `O=C1NC(=O)C(c2cnc3ccccn23)=C1c1cn2c3c(cccc13)CN(C(=O)N1CCOCC1)CC2`, the Potency was 14.7 µM (active).
Take `COc1cc2c(cc1Cc1cccc(Cl)c1F)c(=O)c(C(=O)O)cn2[C@H](CO)C(C)C`: the Potency is 14.7 µM (active).
Turning to `O=c1[nH]nc(OCCCc2ccc(Cl)cc2)c(NCc2cccnc2)c1Br`, the Potency was 16.5 µM (active).

Another test is described as follows: qHTS of pediatric cancer cell lines to identify multiple opportunities for drug repurposing: Confirmatory screen for BT-12 cells (AID 1347112). Also: nearly all actives have a fitted effect of over 55% in size. As to conditions: BT-12 rhabdoid tumor cells, viability; series mostly up to 45.9 µM. The gist of the method:
(§1)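 Viability after 48 h compound treatment at 37C, 500-1,000 cells/well, read as ATP luminescence with CellTiter-Glo. Primary screens used 11-point (MIPE, 0.78 nM-46 µM) or 8-point (NPC, 0.59 nM-46 µM) final concentrations; follow-up screens used 11-point dilutions.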
`CC(C)CN(C[C@@H](O)[C@H](Cc1ccccc1)NC(=O)O[C@H]1CO[C@H]2OCC[C@H]21)S(=O)(=O)c1ccc(N)cc1`: the Potency result was “inactive”.
Consider `Cc1ccc2c(c1)C(=O)[C@]1(O)CCN(c3ccccc3)C1=N2`, for which the Potency result is “inactive”.
For the compound `CC(C)C[C@H](NC(=O)c1cc2ccccc2s1)C(=O)N1CCN(C(=O)[C@H](CO)NS(=O)(=O)c2ccc(Cl)cc2Cl)CC1`, the Potency was 0.0037 µM (active).
Same read-out and setting: with `CN(C)CCN(C)C(=O)c1ccc(NC(=O)Nc2ccc(-c3nc(N4CCOCC4)c4ccn(CC(F)(F)F)c4n3)cc2)cc1` the figure was 18.5 µM (active); with `CNC(=O)[C@H](CC1=CN=C2C=CCC=C12)NC(=O)[C@@H](CC(=O)NO)CC(C)C`, 2.61 µM (active).
For `COc1cc2ncnc(Nc3cc(Br)c(O)c(Br)c3)c2cc1OC`, the Potency entry is “inactive”.

The nature of another test: qHTS of pediatric cancer cell lines to identify multiple opportunities for drug repurposing: Confirmatory screen for DAOY cells (AID 1347114). Also: nearly all actives have a fitted effect of over 65% in size. As to conditions: DAOY medulloblastoma cells viability, cytotoxicity qHTS; series mostly up to 45.9 µM. In a few lines:
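Viability measured as metabolically active cells via CellTiter-Glo luminescence following 48 hours of compound exposure, 11-point dilutions in confirmatory testing. 500-1,000 cells/well plated 5 hours before dosing; controls were DMSO and 2.3 µM bortezomib.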
Consider `FC(F)(F)c1ccc(C=Cc2nc(COc3ccc(CCCCn4ccnn4)cc3)co2)cc1`, for which the Potency is 0.261 µM (active).
For `CN1CCN(c2ncc(-c3cc(Cl)cc(Cl)c3Cl)c(N)n2)CC1`, the Potency entry was “inactive”.
As for `O=c1[nH]nc(OCCCc2ccc(Cl)cc2)c(NCc2cccnc2)c1Br`, the Potency is 5.22 µM (active).

A further test is described as follows: qHTS of pediatric cancer cell lines to identify multiple opportunities for drug repurposing: Confirmatory screen for NB-EBc1 cells (AID 1347115). Also: nearly all actives have a fitted effect of over 45% in size. As to conditions: NB-EBc1 neuroblastoma cells, viability (cytotoxicity); series mostly up to 45.9 µM. In a few lines:
as §1
On to `FC(F)(F)c1ccc(C=Cc2nc(COc3ccc(CCCCn4ccnn4)cc3)co2)cc1`, for which the Potency is 0.369 µM (active).
In the case of `CN1CCN(c2ncc(-c3cc(Cl)cc(Cl)c3Cl)c(N)n2)CC1`, the Potency entry was “inactive”.
For the compound `CC(C)CN(C[C@@H](O)[C@H](Cc1ccccc1)NC(=O)O[C@H]1CO[C@H]2OCC[C@H]21)S(=O)(=O)c1ccc(N)cc1`, the Potency entry was “inactive”.
For `O=C(c1ccc(F)c(F)c1Nc1ccc(I)cc1F)N1CC(O)([C@H]2CCCCN2)C1`, the Potency result is “inactive”.
Take `N#CC(=C1Nc2ccccc2S1)c1ccnc(OCc2ccc(CN3CCOCC3)cc2)n1`: the Potency result is “inactive”.
Consider `Cc1nn(Cc2ccccc2Cl)c(C)c1CN(C)CC(O)COc1ccc(Cl)cc1` (stereo not drawn), for which the Potency result was “inactive”.
Consider `O=C1NC(=O)C(c2cnc3ccccn23)=C1c1cn2c3c(cccc13)CN(C(=O)N1CCOCC1)CC2`, for which the Potency was 2.93 µM (active).
`Cc1ccc2c(c1)C(=O)[C@]1(O)CCN(c3ccccc3)C1=N2`: the Potency entry is “inactive”.
`CN(C)CCN(C)C(=O)c1ccc(NC(=O)Nc2ccc(-c3nc(N4CCOCC4)c4ccn(CC(F)(F)F)c4n3)cc2)cc1`: the Potency result was “inactive”.
For `COc1cc2ncnc(Nc3cc(Br)c(O)c(Br)c3)c2cc1OC`, the Potency result is “inactive”.
For the compound `O=c1[nH]nc(OCCCc2ccc(Cl)cc2)c(NCc2cccnc2)c1Br`, the Potency is 13.1 µM (active).
Consider `CC1(COc2ccc3c(c2)ncn3-c2ccc3cccc(N4CCC(N)CC4)c3n2)COC1`, for which the Potency entry was “inactive”.

Another test can be described thus: qHTS of pediatric cancer cell lines to identify multiple opportunities for drug repurposing: Confirmatory screen for BT-37 cells (AID 1347117). Also: nearly all actives have a fitted effect of over 55% in size. As to conditions: BT-37 pediatric cancer cells, viability; series mostly up to 45.9 µM. In a few lines:
as §1
Regarding `CN1CCN(c2ncc(-c3cc(Cl)cc(Cl)c3Cl)c(N)n2)CC1`, the Potency was 26.1 µM (active).
Turning to `O=C1NC(=O)C(c2cnc3ccccn23)=C1c1cn2c3c(cccc13)CN(C(=O)N1CCOCC1)CC2`, the Potency is 16.5 µM (active).
Consider `Cc1ccc2c(c1)C(=O)[C@]1(O)CCN(c3ccccc3)C1=N2`, for which the Potency result is “inactive”.
With `CC(C)C[C@H](NC(=O)c1cc2ccccc2s1)C(=O)N1CCN(C(=O)[C@H](CO)NS(=O)(=O)c2ccc(Cl)cc2Cl)CC1`, the Potency was 13.1 µM (active).
The same measure, in the same setting: the value for `CNC(=O)[C@H](CC1=CN=C2C=CCC=C12)NC(=O)[C@@H](CC(=O)NO)CC(C)C` was 0.827 µM (active).

A further test is described as follows: qHTS of pediatric cancer cell lines to identify multiple opportunities for drug repurposing: Confirmatory screen for TC32 cells (AID 1347118). Also: nearly all actives have a fitted effect of over 65% in size. As to conditions: TC32 Ewing sarcoma cells viability qHTS; series mostly up to 45.9 µM. In a few lines: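 qHTS, TC32, 48 h drug treatment, CellTiter-Glo luminescence as a proxy for metabolically active cells; primary top concentration 46 µM (MIPE 11-pt, NPC 8-pt); confirmatory 11-pt.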
In the case of `CN1N=C(N)c2cn([C@@H]3O[C@H](COP(=O)(O)O)[C@@H](O)[C@@H]3O)c3ncnc1c23`, the Potency was 0.737 µM (active).
In the case of `Nc1[nH]nc2nnc(-c3c(-c4ccccc4)nn4ccccc34)cc12`, the Potency is 16.5 µM (active).
Turning to `CC(C)CN(C[C@@H](O)[C@H](Cc1ccccc1)NC(=O)O[C@H]1CO[C@H]2OCC[C@H]21)S(=O)(=O)c1ccc(N)cc1`, the Potency result was “inactive”.
For `O=C1NC(=O)C(c2cnc3ccccn23)=C1c1cn2c3c(cccc13)CN(C(=O)N1CCOCC1)CC2`, the Potency was 4.65 µM (active).
Regarding `COc1cc2c(cc1Cc1cccc(Cl)c1F)c(=O)c(C(=O)O)cn2[C@H](CO)C(C)C`, the Potency was 13.1 µM (active).
